Data as given in the supplement of paper PMC11732987, “Enantioselective OTUD7B fragment discovery through chemoproteomics screening and high-throughput optimisation” (Communications Chemistry, 2025).

Legend:
Experiment in all cases: log2 ratio of Biotin-Ahx-Ub-VS probe labelling (fragment/DMSO); higher = less target engagement (more negative = stronger competition), active = hit call of the paper (q ≤ 0.05, log2 ratio ≤ -1)
Settings in all cases: compound concentration: 200 uM; treatment time: 3 h
USP34 = USP34 (UniProt Q70CQ2)
Outline: (§1)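 The table lists average log2 ratios of fragment over vehicle, from an unpaired t-test on global-median-normalised Spectronaut label-free quantities. Proteins with ≥2 unique peptides were used. Samples were HEK293T lysate (495 µg) treated in triplicate with fragment at 200 µM or vehicle for 3 h, then with Biotin-Ahx-Ub-VS (0.5 µM final) for 1 h, with labelled DUBs NeutrAvidin-enriched and run by diaPASEF LC-MS/MS.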

USP36 = target: T1, USP36 (UniProt Q9P275)
T1 sequence (whole entry): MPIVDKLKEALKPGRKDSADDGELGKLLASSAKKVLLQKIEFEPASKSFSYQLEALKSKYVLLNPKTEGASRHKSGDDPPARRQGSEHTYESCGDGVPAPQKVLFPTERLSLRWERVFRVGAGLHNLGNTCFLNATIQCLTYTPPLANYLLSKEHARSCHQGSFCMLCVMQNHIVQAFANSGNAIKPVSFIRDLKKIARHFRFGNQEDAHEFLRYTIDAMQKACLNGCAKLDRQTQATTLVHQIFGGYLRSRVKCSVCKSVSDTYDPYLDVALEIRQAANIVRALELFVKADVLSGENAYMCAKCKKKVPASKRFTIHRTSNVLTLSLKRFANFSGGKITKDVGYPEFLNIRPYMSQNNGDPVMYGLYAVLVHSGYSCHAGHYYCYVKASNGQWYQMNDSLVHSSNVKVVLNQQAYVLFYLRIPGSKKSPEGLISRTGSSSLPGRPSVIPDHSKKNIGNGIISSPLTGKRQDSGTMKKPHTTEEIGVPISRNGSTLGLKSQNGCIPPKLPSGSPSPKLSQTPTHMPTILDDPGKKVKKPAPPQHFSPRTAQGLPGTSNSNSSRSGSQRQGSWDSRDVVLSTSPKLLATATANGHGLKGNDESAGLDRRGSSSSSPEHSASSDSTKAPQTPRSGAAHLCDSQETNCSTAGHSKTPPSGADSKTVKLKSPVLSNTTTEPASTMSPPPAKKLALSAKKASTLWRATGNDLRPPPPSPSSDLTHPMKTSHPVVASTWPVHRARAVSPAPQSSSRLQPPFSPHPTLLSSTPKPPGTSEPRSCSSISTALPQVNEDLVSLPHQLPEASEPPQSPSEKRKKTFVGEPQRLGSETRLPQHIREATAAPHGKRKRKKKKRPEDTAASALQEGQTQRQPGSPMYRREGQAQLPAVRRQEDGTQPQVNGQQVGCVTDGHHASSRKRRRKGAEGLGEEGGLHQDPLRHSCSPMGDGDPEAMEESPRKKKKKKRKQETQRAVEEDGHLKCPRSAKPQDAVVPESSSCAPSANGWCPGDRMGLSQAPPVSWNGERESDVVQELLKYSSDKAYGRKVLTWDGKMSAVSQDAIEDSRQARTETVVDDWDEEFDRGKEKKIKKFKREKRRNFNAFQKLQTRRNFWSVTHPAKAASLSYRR
Outline: as §1

USP38 = target: T2, USP38 (UniProt Q8NB14)
T2 sequence (whole entry): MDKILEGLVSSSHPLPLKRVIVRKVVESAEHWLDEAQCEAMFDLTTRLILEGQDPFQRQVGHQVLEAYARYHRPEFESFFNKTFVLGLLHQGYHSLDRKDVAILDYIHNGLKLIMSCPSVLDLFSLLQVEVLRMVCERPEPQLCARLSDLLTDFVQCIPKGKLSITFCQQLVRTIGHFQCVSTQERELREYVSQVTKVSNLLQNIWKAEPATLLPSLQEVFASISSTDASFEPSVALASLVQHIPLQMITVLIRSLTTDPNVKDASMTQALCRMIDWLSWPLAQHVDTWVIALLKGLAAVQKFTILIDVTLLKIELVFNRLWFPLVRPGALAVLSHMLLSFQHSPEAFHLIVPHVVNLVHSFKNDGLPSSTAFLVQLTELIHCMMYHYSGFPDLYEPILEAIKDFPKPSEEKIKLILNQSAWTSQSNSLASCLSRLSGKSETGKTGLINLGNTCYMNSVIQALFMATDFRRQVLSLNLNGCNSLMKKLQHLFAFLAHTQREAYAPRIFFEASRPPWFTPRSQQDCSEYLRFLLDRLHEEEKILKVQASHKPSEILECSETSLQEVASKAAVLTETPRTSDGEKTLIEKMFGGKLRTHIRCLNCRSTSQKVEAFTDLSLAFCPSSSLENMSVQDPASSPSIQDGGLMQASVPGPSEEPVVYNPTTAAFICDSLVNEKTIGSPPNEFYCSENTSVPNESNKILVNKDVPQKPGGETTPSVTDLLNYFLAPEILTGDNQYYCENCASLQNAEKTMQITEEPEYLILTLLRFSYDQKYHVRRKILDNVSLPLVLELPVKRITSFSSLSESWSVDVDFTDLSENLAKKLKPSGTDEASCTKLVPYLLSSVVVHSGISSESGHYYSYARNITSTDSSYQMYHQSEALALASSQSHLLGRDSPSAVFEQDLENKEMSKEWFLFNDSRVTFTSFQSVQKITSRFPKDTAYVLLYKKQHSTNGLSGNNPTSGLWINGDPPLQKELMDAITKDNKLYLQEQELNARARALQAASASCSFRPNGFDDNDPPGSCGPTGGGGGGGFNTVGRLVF
Outline: as §1

USP39 = target: T3, USP39 (UniProt Q53GS9)
T3 sequence (whole entry): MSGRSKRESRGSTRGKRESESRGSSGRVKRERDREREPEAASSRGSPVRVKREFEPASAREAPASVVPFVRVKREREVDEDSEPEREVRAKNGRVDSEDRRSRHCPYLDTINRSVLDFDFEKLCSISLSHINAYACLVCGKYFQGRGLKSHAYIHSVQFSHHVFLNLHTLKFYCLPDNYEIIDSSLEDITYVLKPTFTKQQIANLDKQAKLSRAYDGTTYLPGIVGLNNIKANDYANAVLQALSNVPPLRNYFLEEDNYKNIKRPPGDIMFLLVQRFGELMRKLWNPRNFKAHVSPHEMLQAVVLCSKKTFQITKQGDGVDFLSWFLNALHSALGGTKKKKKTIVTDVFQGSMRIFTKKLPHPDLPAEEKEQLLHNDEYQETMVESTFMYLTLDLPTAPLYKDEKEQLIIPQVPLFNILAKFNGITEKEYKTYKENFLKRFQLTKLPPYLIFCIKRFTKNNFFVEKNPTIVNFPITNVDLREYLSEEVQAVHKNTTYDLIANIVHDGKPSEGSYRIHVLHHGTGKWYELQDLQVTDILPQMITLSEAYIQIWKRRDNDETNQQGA
Outline: as §1

USP4 = target: T4, USP4 (UniProt Q13107)
T4 sequence (whole entry): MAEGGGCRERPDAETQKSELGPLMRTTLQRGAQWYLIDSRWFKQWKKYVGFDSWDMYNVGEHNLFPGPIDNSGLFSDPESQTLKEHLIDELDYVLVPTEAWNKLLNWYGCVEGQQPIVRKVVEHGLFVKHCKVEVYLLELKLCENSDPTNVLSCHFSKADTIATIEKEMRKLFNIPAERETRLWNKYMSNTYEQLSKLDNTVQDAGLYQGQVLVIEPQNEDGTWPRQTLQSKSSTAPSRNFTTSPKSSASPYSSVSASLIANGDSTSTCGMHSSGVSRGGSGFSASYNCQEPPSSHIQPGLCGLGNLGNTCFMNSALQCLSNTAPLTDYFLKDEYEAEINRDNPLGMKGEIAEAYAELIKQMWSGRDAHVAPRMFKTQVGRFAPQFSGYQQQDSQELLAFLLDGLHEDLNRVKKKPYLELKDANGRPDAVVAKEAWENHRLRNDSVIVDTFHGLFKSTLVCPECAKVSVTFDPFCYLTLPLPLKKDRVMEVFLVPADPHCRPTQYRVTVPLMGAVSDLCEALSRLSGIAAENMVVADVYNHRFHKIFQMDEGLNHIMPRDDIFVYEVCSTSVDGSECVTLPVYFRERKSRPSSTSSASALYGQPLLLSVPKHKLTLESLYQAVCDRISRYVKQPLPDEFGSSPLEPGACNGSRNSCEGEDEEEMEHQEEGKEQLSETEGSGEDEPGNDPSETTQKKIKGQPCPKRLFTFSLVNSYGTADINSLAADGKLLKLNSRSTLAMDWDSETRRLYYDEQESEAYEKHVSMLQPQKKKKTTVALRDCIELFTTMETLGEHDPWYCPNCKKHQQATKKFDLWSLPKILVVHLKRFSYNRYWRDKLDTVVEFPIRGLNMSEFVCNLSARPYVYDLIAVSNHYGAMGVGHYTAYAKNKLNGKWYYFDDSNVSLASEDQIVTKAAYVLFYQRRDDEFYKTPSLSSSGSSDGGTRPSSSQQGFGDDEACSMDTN
Outline: as §1

Measured: log2 ratio of Biotin-Ahx-Ub-VS probe labelling

USP34, sequence (Q70CQ2 whole entry, the tested form may be a part): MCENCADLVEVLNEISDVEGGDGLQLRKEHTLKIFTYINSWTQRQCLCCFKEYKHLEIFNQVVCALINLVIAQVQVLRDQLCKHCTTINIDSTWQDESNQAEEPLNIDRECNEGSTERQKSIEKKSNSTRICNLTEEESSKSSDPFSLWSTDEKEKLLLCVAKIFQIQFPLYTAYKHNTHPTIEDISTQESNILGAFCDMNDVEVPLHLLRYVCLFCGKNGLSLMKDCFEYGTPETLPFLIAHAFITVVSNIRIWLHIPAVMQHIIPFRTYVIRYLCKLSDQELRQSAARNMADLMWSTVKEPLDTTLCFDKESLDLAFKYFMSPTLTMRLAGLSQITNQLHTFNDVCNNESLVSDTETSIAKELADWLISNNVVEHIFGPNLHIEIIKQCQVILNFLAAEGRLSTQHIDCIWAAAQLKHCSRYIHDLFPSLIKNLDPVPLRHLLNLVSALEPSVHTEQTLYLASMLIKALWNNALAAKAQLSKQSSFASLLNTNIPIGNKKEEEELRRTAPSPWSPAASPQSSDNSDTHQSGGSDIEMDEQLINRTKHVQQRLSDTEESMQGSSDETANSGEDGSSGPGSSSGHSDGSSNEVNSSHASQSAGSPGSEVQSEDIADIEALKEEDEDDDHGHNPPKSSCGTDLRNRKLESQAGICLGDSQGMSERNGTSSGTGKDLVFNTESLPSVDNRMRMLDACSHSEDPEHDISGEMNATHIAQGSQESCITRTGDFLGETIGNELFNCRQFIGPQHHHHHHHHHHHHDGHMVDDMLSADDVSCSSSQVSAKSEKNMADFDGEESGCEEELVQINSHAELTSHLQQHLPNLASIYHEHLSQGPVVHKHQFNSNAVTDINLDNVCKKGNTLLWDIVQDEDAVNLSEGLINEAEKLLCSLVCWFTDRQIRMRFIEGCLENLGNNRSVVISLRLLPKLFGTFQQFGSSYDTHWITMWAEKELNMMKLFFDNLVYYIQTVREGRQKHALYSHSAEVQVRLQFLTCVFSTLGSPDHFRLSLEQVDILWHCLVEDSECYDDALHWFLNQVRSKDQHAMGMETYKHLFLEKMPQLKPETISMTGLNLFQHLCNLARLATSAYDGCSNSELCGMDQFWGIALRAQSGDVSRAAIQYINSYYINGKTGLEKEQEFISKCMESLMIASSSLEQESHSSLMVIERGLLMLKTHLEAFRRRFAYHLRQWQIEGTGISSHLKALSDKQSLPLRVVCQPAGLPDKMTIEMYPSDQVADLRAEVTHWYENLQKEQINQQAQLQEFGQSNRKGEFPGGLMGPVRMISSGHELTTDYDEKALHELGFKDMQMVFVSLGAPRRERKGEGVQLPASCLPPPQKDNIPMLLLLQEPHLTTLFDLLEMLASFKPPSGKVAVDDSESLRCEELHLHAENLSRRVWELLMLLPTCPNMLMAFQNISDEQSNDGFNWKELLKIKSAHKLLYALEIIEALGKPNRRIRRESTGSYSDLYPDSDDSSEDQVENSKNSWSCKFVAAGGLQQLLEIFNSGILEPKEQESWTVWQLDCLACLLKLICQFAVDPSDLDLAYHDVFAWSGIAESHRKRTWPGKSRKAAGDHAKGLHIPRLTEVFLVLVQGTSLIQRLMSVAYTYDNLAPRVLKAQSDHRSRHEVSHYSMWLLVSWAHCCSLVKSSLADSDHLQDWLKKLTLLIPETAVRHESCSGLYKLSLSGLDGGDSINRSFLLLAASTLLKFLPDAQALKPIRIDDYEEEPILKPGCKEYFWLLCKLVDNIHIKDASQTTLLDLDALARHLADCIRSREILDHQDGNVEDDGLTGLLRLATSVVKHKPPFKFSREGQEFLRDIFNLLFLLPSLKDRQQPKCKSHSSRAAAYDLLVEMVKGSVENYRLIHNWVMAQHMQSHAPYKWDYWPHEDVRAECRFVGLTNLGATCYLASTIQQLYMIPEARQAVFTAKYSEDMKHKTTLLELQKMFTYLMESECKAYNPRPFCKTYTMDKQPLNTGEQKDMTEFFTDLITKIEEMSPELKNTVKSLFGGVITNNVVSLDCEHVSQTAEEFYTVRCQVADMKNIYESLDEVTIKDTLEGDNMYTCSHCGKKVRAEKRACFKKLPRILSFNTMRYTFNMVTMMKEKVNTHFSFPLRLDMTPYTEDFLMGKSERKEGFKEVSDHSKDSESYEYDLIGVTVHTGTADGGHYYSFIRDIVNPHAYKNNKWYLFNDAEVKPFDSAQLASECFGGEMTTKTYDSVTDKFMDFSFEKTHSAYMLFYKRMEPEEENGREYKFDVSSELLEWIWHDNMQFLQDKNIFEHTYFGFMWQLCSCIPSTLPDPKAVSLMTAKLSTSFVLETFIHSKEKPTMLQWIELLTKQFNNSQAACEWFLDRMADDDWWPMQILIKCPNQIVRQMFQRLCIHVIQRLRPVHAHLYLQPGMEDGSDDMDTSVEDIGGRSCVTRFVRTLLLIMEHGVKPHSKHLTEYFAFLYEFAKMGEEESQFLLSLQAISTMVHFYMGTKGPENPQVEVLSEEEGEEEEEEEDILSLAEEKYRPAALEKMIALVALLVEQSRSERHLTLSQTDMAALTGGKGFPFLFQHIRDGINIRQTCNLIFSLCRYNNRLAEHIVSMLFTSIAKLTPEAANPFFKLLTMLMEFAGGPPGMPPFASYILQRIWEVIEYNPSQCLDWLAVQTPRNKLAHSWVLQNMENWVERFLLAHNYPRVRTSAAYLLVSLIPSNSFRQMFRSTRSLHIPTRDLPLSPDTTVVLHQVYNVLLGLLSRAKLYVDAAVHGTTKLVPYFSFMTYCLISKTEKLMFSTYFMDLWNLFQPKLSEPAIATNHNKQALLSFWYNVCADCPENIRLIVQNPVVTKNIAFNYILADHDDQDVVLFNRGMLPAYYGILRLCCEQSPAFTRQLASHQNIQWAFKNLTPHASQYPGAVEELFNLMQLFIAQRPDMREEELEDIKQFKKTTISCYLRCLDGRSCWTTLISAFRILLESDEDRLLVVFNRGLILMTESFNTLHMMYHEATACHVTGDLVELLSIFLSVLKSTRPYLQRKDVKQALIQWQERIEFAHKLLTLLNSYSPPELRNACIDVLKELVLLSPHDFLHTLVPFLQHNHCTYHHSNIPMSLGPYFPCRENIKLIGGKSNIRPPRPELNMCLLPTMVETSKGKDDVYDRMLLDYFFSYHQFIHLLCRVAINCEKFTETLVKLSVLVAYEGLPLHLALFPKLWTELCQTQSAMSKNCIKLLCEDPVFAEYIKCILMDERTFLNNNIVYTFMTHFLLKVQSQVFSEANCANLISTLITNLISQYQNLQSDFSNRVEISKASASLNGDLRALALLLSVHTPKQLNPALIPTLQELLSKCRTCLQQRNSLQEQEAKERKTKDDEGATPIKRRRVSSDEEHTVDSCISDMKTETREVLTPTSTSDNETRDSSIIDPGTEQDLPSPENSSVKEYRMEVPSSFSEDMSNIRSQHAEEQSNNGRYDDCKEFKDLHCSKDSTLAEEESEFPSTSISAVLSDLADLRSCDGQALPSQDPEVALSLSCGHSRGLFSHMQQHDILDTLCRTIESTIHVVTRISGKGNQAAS

Cc1ccc(-c2nnc(C)[nH]2)c(NC(=O)CCl)c1
inactive: USP34 0.0375 | USP36 -0.152 | USP38 0.151 | USP39 0.182 | USP4 0.0297
